In PubChem BioAssay AID1159580 (chemical genetic matrix, 2015):
Hit rate of the full screen: of about 5,500 compounds, about 2,000 (36%) were called active. About 18% were inconclusive and are not listed. Cut-off read from the data, not from the text of the source: active = normalized growth mostly below about 0.91 (no sharp cut-off); inconclusive = no clear call, values can overlap the other calls; inactive = mostly above about 0.92. This is one part of the list.

Experiment: chemical genetic growth profiling, strain panel (AID 1159580);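 note: tested at 20 µM; growth read once vehicle control cultures reached saturation at 30 °C; 1 = growth at the plate median or of vehicle wells; lower values mean less growth of the strain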
Conditions: S. cerevisiae deletion strains, growth OD

Measured: normalized growth

Cc1c(CC(C)(C)C(=O)O)n(Cc2ccc(Cl)cc2)c2ccc(F)cc12
inactive: locus YAL040C, strain CLN3, stronger effect = lower value 0.974 | locus YCL061C, strain MRC1 (second series), stronger effect = lower value 0.985 | locus YDR363W, strain ESC2, stronger effect = lower value 0.986 | locus YER002W, strain NOP16, stronger effect = lower value 0.978 | locus YMR263W, strain SAP30, stronger effect = lower value 0.971 | locus YNL175C, strain NOP13, stronger effect = lower value 0.985 | locus YNL197C, strain WHI3, stronger effect = lower value 0.974 | locus YNL224C, strain SQS1, stronger effect = lower value 0.978 | locus YOR083W, strain WHI5 (second series), stronger effect = lower value 0.986 | locus YPL055C, strain LGE1, stronger effect = lower value 0.923
